Data on four compounds can be found in PubChem BioAssay.

Assay [1] deals with Wnt5a (protein binding on small-molecule microarray). Briefly: small molecules binding Wnt5a protein – biophysical, small-molecule microarray, 635/667 nm fluorescence, primary screen (AID 1142).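 Note: fluorescence read at 667 nm with signal to noise per printed feature.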 Conditions: 635 nm fluorescence, higher = more signal.
A short description of assay [2]: ATP-based viability of Huh7 replicon cells – cell-based, CellTiter-Glo luminescence, basal, 48 h, cytotoxicity control for HCV replication inhibitor project, primary screen (AID 1143).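 Note: Huh7 hepatoma cells carrying a hepatitis C replication reporter with no stimulus; test concentration not given here.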 The conditions noted are these: higher = more signal, called active from +8 up or from −8 down. (In antiviral work, replicon cells carry a viral genome segment that copies itself.)
A short description of assay [3]: Pseudomonas biofilm growth suppression – PAO1 strain, BacTiter-Glo luminescence, LB-PBS, primary screen (AID 1144). The conditions noted are these: P. aeruginosa PAO1 biofilm, 12 h, higher = more signal.
Assay [4] in a line: basal CRE-LacZ reporter activity in PC12 – cell-based, unstimulated, primary screen (AID 1145). Conditions: no forskolin, luminescence, 4.5 h, higher = more signal, called active from +8 up or from −8 down.
Assay [5] is described as follows: forskolin-driven CRE-LacZ activity in PC12 – cell-based, CRE-LacZ reporter, forskolin-stimulated, primary screen (AID 1146).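 Note: PC12 cells with 6xCRE LacZ reporter stimulated by forskolin 10 µM; beta-galactosidase reporter signal reflecting CREB driven transcription.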 The conditions noted are these: luminescence, 4.5 h, higher = more signal, called active from +8 up or from −8 down.
Assay [6] deals with Streptavidin (Streptomyces avidinii) (UniProt P22629). Kind of assay: compounds binding control protein streptavidin – biophysical, small-molecule microarray, 635/667 nm fluorescence, artefact control for SMM compound annotation, primary screen (AID 1147).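 Note: signal reflects streptavidin binding to arrayed compounds as a control protein.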 The conditions noted are these: higher = more signal.
Assay [7] is described as follows: probe aInhba binding on compound microarray – biochemical, small-molecule microarray, 635/667 nm fluorescence, primary screen (AID 1148).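 Note: score merges 667nm spot fluorescence with signal-to-noise for antibody binding to printed compounds.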 The conditions noted are these: higher = more signal.
The target of assay [8] is Torsin-1A (Homo sapiens) (UniProt O14656). Kind of assay: TOR1A wild-type binding on microarray – cell lysate, small-molecule microarray, lysate, 635/667 nm, primary screen (AID 1149). The conditions noted are these: COS7 hTOR1A-WT lysate, 635 nm fluorescence, higher = more signal.
For assay [9] the target is unchanged. Briefly: torsin A mutant lysate binding on microarrays – cell lysate, small-molecule microarray, COS7 lysate, 635/667 nm fluorescence, primary screen (AID 1150).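 Note: score pools 667 nm emission and signal to noise measuring lysate protein binding.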 Conditions: COS7 hTOR1A mutant lysate, 635 nm fluorescence, higher = more signal.
Assay [10] has as its system Sonic hedgehog protein (Shh). Briefly: Sonic hedgehog microarray binding compounds – biochemical, small-molecule microarray, 635/667 nm fluorescence, primary screen (AID 1151).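 Note: Shh protein binding to compounds spotted on small-molecule microarray slides; score combines spot fluorescence intensity with signal-to-noise across triplicate slides.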 The conditions noted are these: 635 nm fluorescence, higher = more signal.
Assay [11] can be described thus: optical density shifts of acrAB sulA E. coli – strain DRC41, OD650, 48 h, E. coli filamentation inducer project, primary screen (AID 1152).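 Note: E. coli MC1000 strain DRC41 lacking acrAB efflux pump and sulA.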 Conditions: higher = more signal, called active from +8 up or from −8 down.
Assay [12] can be described thus: probe aLefty1 binding on compound microarray – biochemical, small-molecule microarray, 635/667 nm fluorescence, primary screen (AID 1153).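 Note: score merges spot fluorescence with signal-to-noise ratio from the scanned slide images.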 The conditions noted are these: higher = more signal.
Assay [13] in a line: plasmodial surface anion channel blockers, osmotic lysis – cell-based, P. falciparum Indochina, OD700, 1 h, primary screen (AID 1154). Conditions: P. falciparum Indochina infected RBC osmotic lysis, higher = more signal, called active from +8 up or from −8 down.
Assay [14] in a line: plasmodial surface anion channel blockers, osmotic lysis – cell-based, P. falciparum Indochina, OD700, 2 h, primary screen (AID 1155).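 Note: lysis reports solute entry through the parasite surface anion channel PSAC.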 Conditions: P. falciparum Indochina infected erythrocytes, higher = more signal, called active from +8 up or from −8 down.
Assay [15] can be described thus: changes in parasitized red cell lysis, either direction – P. falciparum Indochina, OD700, 3 h, PSAC antagonist project, primary screen (AID 1156). Conditions: P. falciparum-infected erythrocytes, osmotic lysis, higher = more signal, called active from +8 up or from −8 down.
The nature of assay [16]: plasmodial surface anion channel blockers, osmotic lysis – cell-based, P. falciparum Indochina, OD700, 18 h, primary screen (AID 1157). Conditions: P. falciparum Indochina infected erythrocytes, osmotic lysis OD700, 18 h; higher = more signal, called active from +8 up or from −8 down.
The nature of assay [17]: S6 kinase pathway phospho-S6 level changes – cell-based, A549, cytoblot, luminescence, serum-stimulated, primary screen (AID 1158).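 Note: serum-stimulated A549 lung adenocarcinoma cells; signal is phosphorylated S6 detected by cytoblot immunostaining with HRP secondary.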 The conditions noted are these: 5 h, higher = more signal.
Assay [18] has as its target NADPH oxidase 2 (Homo sapiens) (UniProt P04839). Kind of assay: compounds shifting NOX2 Amplex Red fluorescence – cell-based, HEK293-NOX2, PMA-stimulated, NOX inhibitor project, primary screen (AID 1159). Note: test concentration not given here. The conditions noted are these: 45 min, higher = more signal, called active from +8 up or from −8 down.
Assay [19] concerns the target NADPH oxidase 4 (Homo sapiens) (UniProt Q9NPH5). Kind of assay: compounds shifting NOX4 Amplex Red fluorescence – cell-based, HEK293-NOX4, tetracycline-induced, NOX inhibitor project, primary screen (AID 1160). Conditions: HEK293-NOX4, Amplex Red H2O2 fluorescence, 45 min; higher = more signal, called active from +8 up or from −8 down.
Assay [20] addresses NADPH oxidase 5 (Homo sapiens) (UniProt Q96PH1). Kind of assay: compounds shifting NOX5 Amplex Red fluorescence – cell-based, HEK293-NOX5, NOX inhibitor project, primary screen (AID 1161). The conditions noted are these: HEK293-NOX5, ionomycin, 45 min, higher = more signal.

Active and inactive are the calls of the source. Unless noted, the rule behind the calls is not given here.

Streptavidin (Streptomyces avidinii), sequence (P22629 whole entry, looked up): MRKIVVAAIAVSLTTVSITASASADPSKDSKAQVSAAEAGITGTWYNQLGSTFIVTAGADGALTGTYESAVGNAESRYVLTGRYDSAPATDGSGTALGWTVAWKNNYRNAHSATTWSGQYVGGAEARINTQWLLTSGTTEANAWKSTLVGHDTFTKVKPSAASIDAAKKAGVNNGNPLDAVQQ
NADPH oxidase 5 (Homo sapiens), sequence (Q96PH1 whole entry, looked up): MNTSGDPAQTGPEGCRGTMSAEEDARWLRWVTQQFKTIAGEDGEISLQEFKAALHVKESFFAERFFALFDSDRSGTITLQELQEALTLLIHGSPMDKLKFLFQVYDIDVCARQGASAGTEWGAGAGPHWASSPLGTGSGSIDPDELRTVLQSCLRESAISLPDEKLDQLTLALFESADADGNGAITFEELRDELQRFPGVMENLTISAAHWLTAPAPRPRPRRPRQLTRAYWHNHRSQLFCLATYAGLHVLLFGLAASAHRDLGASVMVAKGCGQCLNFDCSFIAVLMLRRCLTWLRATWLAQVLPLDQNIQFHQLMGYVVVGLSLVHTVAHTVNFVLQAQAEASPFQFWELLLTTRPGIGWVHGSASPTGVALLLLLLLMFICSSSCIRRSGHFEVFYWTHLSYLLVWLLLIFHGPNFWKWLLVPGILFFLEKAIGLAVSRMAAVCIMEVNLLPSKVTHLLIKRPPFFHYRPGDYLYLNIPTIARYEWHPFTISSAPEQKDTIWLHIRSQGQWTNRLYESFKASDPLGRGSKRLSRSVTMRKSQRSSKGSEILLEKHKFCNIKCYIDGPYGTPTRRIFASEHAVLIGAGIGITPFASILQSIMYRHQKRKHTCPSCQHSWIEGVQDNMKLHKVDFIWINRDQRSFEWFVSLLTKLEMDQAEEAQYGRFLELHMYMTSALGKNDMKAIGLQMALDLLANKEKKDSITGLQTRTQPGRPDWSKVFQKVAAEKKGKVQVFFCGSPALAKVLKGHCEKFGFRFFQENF
Torsin-1A (Homo sapiens), sequence (O14656 whole entry, looked up): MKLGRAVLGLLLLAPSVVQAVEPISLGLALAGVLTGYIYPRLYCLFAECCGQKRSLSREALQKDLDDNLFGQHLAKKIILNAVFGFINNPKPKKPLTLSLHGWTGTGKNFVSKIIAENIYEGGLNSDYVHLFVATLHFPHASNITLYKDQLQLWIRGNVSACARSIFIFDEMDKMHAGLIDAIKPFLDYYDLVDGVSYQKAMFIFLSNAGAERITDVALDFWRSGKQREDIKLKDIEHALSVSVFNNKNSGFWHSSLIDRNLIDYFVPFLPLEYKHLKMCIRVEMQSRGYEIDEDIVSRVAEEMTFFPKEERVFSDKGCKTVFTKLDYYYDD
NADPH oxidase 4 (Homo sapiens), sequence (Q9NPH5 whole entry, looked up): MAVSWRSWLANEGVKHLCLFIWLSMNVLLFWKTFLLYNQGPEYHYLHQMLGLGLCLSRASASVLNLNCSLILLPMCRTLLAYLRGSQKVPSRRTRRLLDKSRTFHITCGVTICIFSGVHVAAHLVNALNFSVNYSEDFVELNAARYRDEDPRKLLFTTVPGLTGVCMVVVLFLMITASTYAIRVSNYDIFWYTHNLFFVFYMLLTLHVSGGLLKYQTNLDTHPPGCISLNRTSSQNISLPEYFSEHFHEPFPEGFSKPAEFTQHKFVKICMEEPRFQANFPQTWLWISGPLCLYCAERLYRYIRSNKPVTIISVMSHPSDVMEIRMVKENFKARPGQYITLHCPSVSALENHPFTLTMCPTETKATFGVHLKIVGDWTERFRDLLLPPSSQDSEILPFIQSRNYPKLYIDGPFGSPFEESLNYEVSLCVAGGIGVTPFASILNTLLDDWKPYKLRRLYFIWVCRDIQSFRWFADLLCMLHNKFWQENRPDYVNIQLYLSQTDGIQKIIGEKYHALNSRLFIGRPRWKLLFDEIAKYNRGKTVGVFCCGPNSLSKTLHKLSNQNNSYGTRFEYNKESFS
NADPH oxidase 2 (Homo sapiens), sequence (P04839 whole entry, looked up): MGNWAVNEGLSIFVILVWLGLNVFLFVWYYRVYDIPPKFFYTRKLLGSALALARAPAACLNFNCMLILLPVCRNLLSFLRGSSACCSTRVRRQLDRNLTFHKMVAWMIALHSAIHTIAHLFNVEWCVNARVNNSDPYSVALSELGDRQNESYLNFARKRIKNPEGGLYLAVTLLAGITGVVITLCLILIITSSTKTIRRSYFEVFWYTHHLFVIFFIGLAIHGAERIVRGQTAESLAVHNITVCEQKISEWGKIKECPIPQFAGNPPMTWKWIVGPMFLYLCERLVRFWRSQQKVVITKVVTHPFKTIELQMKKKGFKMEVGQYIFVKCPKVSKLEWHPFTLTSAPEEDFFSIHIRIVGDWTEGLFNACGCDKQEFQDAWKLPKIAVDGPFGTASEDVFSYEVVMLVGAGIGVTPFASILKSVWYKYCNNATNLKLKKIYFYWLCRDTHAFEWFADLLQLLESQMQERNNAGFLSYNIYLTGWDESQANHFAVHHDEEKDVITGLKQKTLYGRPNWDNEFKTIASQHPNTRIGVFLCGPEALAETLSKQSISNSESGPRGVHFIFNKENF

For the compound `C[C@@H]1CC[C@@H](C(=O)O)N[C@H]1c1cccc(N2CCOCC2)c1`, the composite z-score is -0.0449 in [1]; 0.032 in [6]; -0.273 in assay [7]; 0.482 in assay [8]; 0.944 in assay [9]; 0.908 in assay [10]. The composite z-score in assay [12] was -0.0984. Also, the z-score is -0.538 (inactive) in assay [2]; -1.08 (inactive) in assay [3]; -0.974 (inactive) in assay [4]; -1.29 (inactive) in assay [5]; 0.563 (inactive) in assay [11]; -0.0136 (inactive) in assay [13]. The z-score is 0.18 (inactive) in assay [14]; 0.468 (inactive) in [15]; 0.247 (inactive) in [16]; 0.778 in assay [17]; -0.438 (inactive) in [18]; 0.65 (inactive) in assay [19]. The z-score in assay [20] stood at 0.252.
With `CC(=O)OC[C@H]1O[C@H](CC=NO[C@H](C)c2cn([C@@H]3COC[C@H]3O)nn2)C=C[C@@H]1OC(C)=O`, the composite z-score in assay [1] was 0.104; in assay [6] it was 0.182; in [7], -0.0494; in assay [8] it was -0.0469; in assay [9] it was -0.108; in assay [10] it was 0.165. For the same compound, in [12], the composite z-score was -0.27. The z-score was -0.29 (inactive) in assay [2]; -0.745 (inactive) in [3]; -0.724 (inactive) in assay [4]; -0.538 (inactive) in assay [5]; -0.676 (inactive) in assay [11]; -0.279 (inactive) in [13]. In addition, the z-score in assay [14] is -1.7 (inactive); in assay [15], -0.115 (inactive); in assay [16], -1.7 (inactive); in assay [17], 1.22; in [18], -1.01 (inactive); in [19], 0.127 (inactive). In addition, the z-score in [20] came to 0.0052.
As to `CC(=O)OC[C@H]1O[C@H](CC=NOC[C@@H](O)COCc2ccco2)C=C[C@@H]1OC(C)=O`, the composite z-score in assay [1] is 0.364; in assay [6] it was -0.436; in [7], -0.183; in [8], 3.67; in assay [9] it was 3.65; in [10], 2.07. The composite z-score in assay [12] is 0.0509. In addition, the z-score in [2] was 0.0896 (inactive); in assay [3], -0.196 (inactive); in assay [4], -0.729 (inactive); in assay [5] it was 0.25 (inactive); in assay [11], 0.241 (inactive); in assay [13], 0.77 (inactive). Moreover, the z-score is -0.161 (inactive) in [14]; 0.482 (inactive) in assay [15]; 0.515 (inactive) in assay [16]; 0.0978 in [17]; -0.431 (inactive) in assay [18]; 0.748 (inactive) in assay [19]. Moreover, the z-score in assay [20] came to 0.0957.
As to `CSCC[C@@H]1NC(=O)CC=C[C@@H](C)COC(=O)[C@H](C)COC1=O`, the composite z-score was 0.624 in assay [1]; -0.918 in [6]; -0.17 in [7]; 3.64 in assay [8]; 3.77 in assay [9]; 2.45 in assay [10]. For the same compound, in assay [12], the composite z-score was -0.321. Moreover, the z-score in assay [2] is -1.67 (inactive); in [3], -1.66 (inactive); in assay [4], 0.163 (inactive); in [5] it was -0.925 (inactive); in assay [11] it was 0.832 (inactive); in assay [13], -0.274 (inactive). The z-score in assay [14] was -1.3 (inactive); in assay [15], -0.92 (inactive); in assay [16], -1.58 (inactive); in assay [17], 2.08; in assay [18], -1.01 (inactive); in assay [19], 0.384 (inactive). In addition, the z-score in [20] is 0.515.
